# The campaign covered roughly 220,000 compounds. About 5,700 (2.6%) were called active. Another 18% or so got no clear call; they are omitted. Shown is part of a subset that was picked to be rich in actives. A call without a number means that no potency is given here. Unmarked numbers belong to inactive results. The call rests on the fitted dose curve; in most records, active means well fitted inhibition curve with a large enough effect; inconclusive means small, poorly fitted or top-dose-only effect; inactive means no such curve, though single readings can be large or run the other way.
# Biological target: Lysine-specific demethylase 5B (Homo sapiens) (UniProt Q9UGL1)
# Assay: Primary screen for KDM5B Histone Demethylases FDH-coupled qHTS; further: nearly all actives have a fitted effect of over 70% in size
# Settings: FDH-coupled NADH fluorescence (FDH is formaldehyde dehydrogenase); series mostly up to 57.7 µM
# In short: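 Inhibition is measured as reduced NADH fluorescence generation from FDH coupling to formaldehyde release. Truncated KDM5BΔAP at 200 nM final acts on H3K4me3 peptide (12.5 µM in substrate mix) in pH 7.5 HEPES buffer with Tween-20, 30 min, room temperature.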
# Potency means the concentration at half of the fitted maximal effect.
# Sequence of Lysine-specific demethylase 5B (Homo sapiens) (Q9UGL1 whole entry, looked up): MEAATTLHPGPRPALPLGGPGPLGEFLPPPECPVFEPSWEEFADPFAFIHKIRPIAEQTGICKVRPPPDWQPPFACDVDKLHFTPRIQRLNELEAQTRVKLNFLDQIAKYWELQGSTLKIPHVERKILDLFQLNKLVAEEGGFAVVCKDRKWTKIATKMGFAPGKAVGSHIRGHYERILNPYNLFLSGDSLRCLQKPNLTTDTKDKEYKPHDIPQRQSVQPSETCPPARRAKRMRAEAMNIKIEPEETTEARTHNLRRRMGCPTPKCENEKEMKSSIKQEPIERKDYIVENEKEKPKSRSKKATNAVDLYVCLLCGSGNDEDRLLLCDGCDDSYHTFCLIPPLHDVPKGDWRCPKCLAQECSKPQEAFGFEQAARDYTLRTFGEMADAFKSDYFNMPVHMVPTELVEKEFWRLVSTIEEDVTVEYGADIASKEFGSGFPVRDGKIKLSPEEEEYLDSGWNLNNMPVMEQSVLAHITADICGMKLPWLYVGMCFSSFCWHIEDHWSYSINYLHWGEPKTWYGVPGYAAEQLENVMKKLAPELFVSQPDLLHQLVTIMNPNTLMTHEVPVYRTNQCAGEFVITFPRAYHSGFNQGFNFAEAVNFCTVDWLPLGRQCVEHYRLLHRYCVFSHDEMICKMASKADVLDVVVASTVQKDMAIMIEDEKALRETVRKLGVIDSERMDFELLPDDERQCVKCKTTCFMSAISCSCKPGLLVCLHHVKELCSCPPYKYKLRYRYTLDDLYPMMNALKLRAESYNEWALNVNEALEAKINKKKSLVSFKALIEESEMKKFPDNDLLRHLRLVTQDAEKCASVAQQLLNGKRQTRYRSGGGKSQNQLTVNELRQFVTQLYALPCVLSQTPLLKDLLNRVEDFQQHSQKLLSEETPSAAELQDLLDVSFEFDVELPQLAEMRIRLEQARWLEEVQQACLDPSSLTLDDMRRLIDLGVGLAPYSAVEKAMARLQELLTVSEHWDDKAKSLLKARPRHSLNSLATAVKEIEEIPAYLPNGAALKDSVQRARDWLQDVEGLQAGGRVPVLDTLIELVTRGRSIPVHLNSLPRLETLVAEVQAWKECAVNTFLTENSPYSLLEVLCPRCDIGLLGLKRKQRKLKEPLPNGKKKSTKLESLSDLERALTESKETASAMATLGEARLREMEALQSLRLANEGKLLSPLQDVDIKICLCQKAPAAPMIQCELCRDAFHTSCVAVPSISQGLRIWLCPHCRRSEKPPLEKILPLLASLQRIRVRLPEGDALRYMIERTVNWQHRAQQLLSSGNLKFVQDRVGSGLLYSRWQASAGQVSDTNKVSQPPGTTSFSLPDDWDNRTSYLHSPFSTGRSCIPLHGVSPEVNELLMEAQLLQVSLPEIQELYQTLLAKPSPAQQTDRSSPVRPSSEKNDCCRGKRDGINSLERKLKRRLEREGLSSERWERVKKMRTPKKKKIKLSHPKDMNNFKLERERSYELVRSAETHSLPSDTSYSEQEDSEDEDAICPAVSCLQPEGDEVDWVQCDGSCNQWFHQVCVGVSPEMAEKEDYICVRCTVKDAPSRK
Compound,Potency,"activity change, negative = inhibition"
CN(Cc1cccc2ccccc12)C1CCc2ccccc21 (stereo not drawn),inactive,–
O=C(c1ccccc1)c1ccc(C2CC2)cc1,inactive,–
CC(C)N1C(=O)C2(CCCC2)C1C(=O)Nc1ccc2c(c1)N(C)CCC2 (stereo not drawn),31.6 µM (active),–
O=C(c1ccnc(-c2nnc3ccc(N4CCOCC4)nn23)c1)N1CCCCC1,inactive,–
O=C1Cc2c(-c3ccc(F)cc3F)n[nH]c2CN1Cc1ccccc1F,inactive,–
O=C(Nc1ccc2oc(=O)ccc2c1)c1cccc2ccccc12,inactive,–
CCOc1ccccc1NC(=O)Cc1c(C)[nH]n(-c2nc(-c3ccccc3)cs2)c1=O,inactive,–
O=C(c1nc2c(o1)CCN(Cc1ccccc1F)CC2)N1CCOCC1,–,-4.96% [at 86.2 µM]
CNC(=O)c1sc(NCc2ccccc2OC)nc1C,inactive,–
CN(C)C[C@@H]1CN(S(C)(=O)=O)C[C@H]1NC(=O)c1ccc2ncccc2c1,inactive,–
Cn1cnnc1-c1cccc(NC(=O)c2ccc3c(c2)OCO3)c1,inactive,–
COc1cccc(CN2CCN(Cc3ncccc3C)CC2)c1O,inactive,–
CCN1C(=O)C(=O)N(CC(=O)Nc2cc(C)ccc2C)C1=O,inactive,–
Cc1ccc(NC(=O)c2cc3n(n2)CC(c2ccc4c(c2)OCO4)OC3)cc1C (stereo not drawn),35.5 µM (active),–
Cn1nccc1C(=O)NC1CCCN(c2cc(-c3ccc(F)cc3)[nH]n2)C1 (stereo not drawn),inactive,–
CC/C(=N\NC(=O)c1ccc(C(C)(C)C)cc1)c1ccccc1,inactive,–
O=C1Cc2cc(-c3csc(Nc4ccc(F)cc4)n3)ccc2N1,inactive,–
COc1ccc(CNC(=O)C2CCCC2)cc1,inactive,–
COc1ccc(CNC(=O)c2ccc3c(c2)nc2n3CCOC2)c(OC)c1,inactive,–
COc1cccc(CC(=O)NC2CCN(c3cc(-c4ccc(F)cc4)[nH]n3)C2)c1 (stereo not drawn),7.94 µM (active),–
C[C@]1(CO)[C@H]2Cc3sc(NC(=O)C4CCCCC4)nc3[C@@H](CC(=O)NCc3cccs3)[C@]2(C)CC[C@H]1O,inactive,–
Cc1ccc(C)n1-c1nnc(N2CCC(C(=O)NCc3ccccc3Cl)CC2)s1,inactive,–
COc1ccc2cc(C(=O)N3CCC(C(C)C(=O)NCCCN4CCCC4)CC3)[nH]c2c1 (stereo not drawn),inactive,–
CCCC(=O)Nc1ccc2c(c1)nc(CCNC(=O)c1ccco1)n2C,inactive,–
COc1cccc(-c2cc(C3CCN(C(=O)Nc4ccccc4C)CC3)[nH]n2)c1,inactive,–
Cc1cccc(-c2cccc(NC(=O)C3CCCN(C(=O)CC(F)(F)F)C3)c2)c1 (stereo not drawn),inactive,–

Compound,Potency,"activity change, negative = inhibition"
COc1nccnc1NC1CCN(C(=O)CCc2ccccc2)CC1,25.1 µM (active),–
COCC1CCN(C(=O)c2ccc3oc(Cc4ccccc4)nc3c2)C1 (stereo not drawn),inactive,–
O=C(CN1CCCCCC1)Nc1ccc(Cl)cc1F,inactive,–
CCOC(=O)C1CCN(C(=O)c2cccc(S(=O)(=O)N(CC)c3ccccc3)c2)CC1,inactive,–
COc1ccc(Oc2c(C)oc3cc(OCC(=O)NCc4ccccc4)ccc3c2=O)cc1,inactive,–
CCc1ccc(NC(=O)Cn2ccn3nc4c(c3c2=O)CCCC4)cc1,20 µM (active),–
O=C(c1cc(-c2ccccc2)n[nH]1)N1CCN(c2ncccn2)CC1,inactive,–
CC1CCN(C(=O)CCNc2c(-c3ccc(F)cc3)nc3cnccn23)CC1,31.6 µM (active),–
Cc1cc2oc(=O)cc(CN3CCN(S(=O)(=O)c4ccc5c(c4)OCCO5)CC3)c2cc1C(C)C,inactive,–
C=C(Br)CN1CCCC1,inactive,–
Cn1c(=O)c2c(nc(SCC(=O)Nc3ccccc3F)n2Cc2ccccc2)n(C)c1=O,inactive,–
Cc1ccc(-n2nnnc2C2(Nc3ccccc3)CCCC2)cc1,inactive,–
CC(C)N(C(=O)c1ccc(-c2ccccc2F)cc1)C(C)C,inactive,–
CC(C)NC(=O)N1Cc2[nH]cnc2C[C@H]1c1nc(-c2ccc(Cl)cc2)no1,31.6 µM (active),–
O=C(c1cnc(N2CCCCC2)c2ccccc12)N1CCN(c2ccccn2)CC1,inactive,–
O=C(Nc1cccn2nc(C3CCC3)nc12)c1cccc(F)c1,inactive,–
COc1ccc(CNC(=O)c2ccc3oc(C(C)C)nc3c2)cc1,inactive,–
CCOc1ccc(-c2cc3c(=O)n(CC(=O)NCc4ccc(OC)cc4)ccn3n2)cc1,inactive,–
COc1cccc(S(=O)(=O)NCc2ccc(C(=O)NCc3ccccn3)cc2)c1,inactive,–
Cn1c(Oc2cccc(Cl)c2)nc2c1c(=O)n(Cc1ccc(F)cc1)c(=O)n2C,inactive,–
CC1CCCCN1CCNC(=O)c1cc2c(s1)-c1ccccc1OC2 (stereo not drawn),inactive,–
COc1cccc(-c2cn3c(n2)N(C(=O)Cc2ccccc2)CCC3)c1,inactive,–
CN(C)C[C@@H]1CN(c2ncccn2)C[C@H]1NC(=O)Cc1ccccc1Cl,22.4 µM (active),–
CCOc1nccnc1NC1CCN(C(=O)c2cccnc2)CC1,28.2 µM (active),–
COC[C@@H]1CN(c2ncccn2)C[C@H]1C(=O)Nc1ccncc1,20 µM (active),–
CN(Cc1ccc(F)cc1)C(=O)Cn1nc(C(=O)O)c2ccccc2c1=O,inactive,–

Compound,Potency,"activity change, negative = inhibition"
CCc1ccc(C2C(C(=O)Nc3ccccc3)=C(C)Nc3c(C(=O)Nc4ccc(F)cc4)cnn32)cc1 (stereo not drawn),inactive,–
CCC1CCc2c(sc(NC(=O)C(CC)CC)c2C#N)C1 (stereo not drawn),inactive,–
CC(C)(CC(=O)O)CC(=O)N[C@H]1CO[C@H]2[C@@H]1OC[C@@H]2Nc1nccc(-c2ccc3c(c2)OCO3)n1,28.2 µM (active),–
O=C1COc2ccc(-c3cncnc3)nc2CN1Cc1ccc(F)cc1,inactive,–
CCOc1ccc(CC(=O)N2C[C@@H](N)C[C@H]2C(=O)NC(C)C)cc1,inactive,–
Oc1ccc(-c2ccc(-c3nc(CCc4ccccc4)no3)cn2)cc1,25.1 µM (active),–
Cc1ccncc1C(=O)N1CCC(Cn2c(C)cnc2-c2cccnc2)CC1,inactive,–
CCC(=O)Nc1ccc2nnc(-c3ccc(C(=O)Nc4ccc(OC)cc4)cc3)n2c1,25.1 µM (active),–
COc1ccccc1N1CCN(C(=O)c2ccccc2-c2ncc[nH]2)CC1=O,inactive,–
CCCS(=O)(=O)N1CCC(Nc2nccnc2OCC)CC1,15.8 µM (active),–
Oc1c(-c2ccccc2)nc2sc3c(c2c1-c1ccccc1)CCCC3,inactive,–
O=C1c2ccccc2NC(c2cnc3ccccc3n2)N1c1ccc(Cl)cc1 (stereo not drawn),inactive,–
CN(C)C[C@@H]1CN(C)C[C@H]1NC(=O)c1ccnnc1,inactive,–
Cc1noc(C)c1CCCNC(=O)c1ccc(N(C)C2CCOC2)nc1 (stereo not drawn),inactive,–
Cn1c(CN2CCOCC2)nnc1C1CCN(c2ncccc2C#N)CC1,31.6 µM (active),–
CCN(c1ccc(NC(=O)c2nccnc2N)cc1)C(C)C,inactive,–
CN(C)CCN(Cc1ccc(Cl)cc1)C(=O)c1ccncc1,inactive,–
COc1ccc(-c2c(C)oc3cc(OC(=O)c4ccc5c(c4)OCO5)ccc3c2=O)cc1,inactive,–
COc1ccc(CC(=O)NC(CCSC)c2nc3ccccc3[nH]2)cc1 (stereo not drawn),inactive,–
COc1ccc(C(=O)C(C)OC(=O)c2nn(C)c(=O)c3ccccc23)cc1 (stereo not drawn),inactive,–
NC(=O)Cn1ccc2cc(OCC3CCN(C(=O)C4CCCC4)CC3)cnc21,35.5 µM (active),–
COc1ccc(NC(=O)Cc2c(C)c3ccc(O)cc3oc2=O)cc1,inactive,–
COc1ccc(S(=O)(=O)NCCc2noc(-c3ccncc3)n2)cc1,inactive,–
CC(C)(C)c1ccnc(N[C@H]2CO[C@H]3[C@@H]2OC[C@@H]3NC(=O)CC2(CC(=O)O)CCCC2)n1,inactive,–
O=C(NC1CCN(c2nc3ncccc3o2)CC1)c1ccc(F)cc1,35.5 µM (active),–
Cc1c(C)n2c3c(=O)[nH]c(=O)n(C)c3nc2n1CCN1CCN(Cc2ccc(F)cc2)CC1,inactive,–

Compound,Potency,"activity change, negative = inhibition"
COCCNC(=O)c1cc(-c2cccc(Cl)c2)on1,inactive,–
COc1cc(F)ccc1-c1ccnc2nc(C(C)C)nn12,28.2 µM (active),–
O=C(c1cnccn1)N1CC2CC(C1)[C@H]1CCCC(=O)N1C2 (stereo partly drawn),inactive,–
CC(C)NC(=O)Nc1cccc(C(=O)Nc2cccc(Cl)c2)c1,inactive,–
COc1cc(/C=C(\C#N)C(=O)C(C)(C)C)ccc1OCc1c(Cl)cccc1Cl,inactive,–
CC(C)c1nc2c(c(-c3ccc(Cl)cc3)n1)CN(C(=O)c1ccccc1)CC2,inactive,–
Oc1ccc(/C=C(/Cl)c2ncc(-c3ccc(F)cc3)o2)cc1,inactive,–
O=C1NC[C@@H](CCC(=O)N2CCN(c3ccccn3)CC2)N2C[C@@H](NCc3ccccc3)C[C@@H]12,31.6 µM (active),–
Cn1cc(C(=O)N2CCN(C(=O)Cc3ccccc3)CC2)c2ccccc21,inactive,–
CC1(c2cccnc2)N(Cc2ccccc2)C(=O)OC12CCN(C(=O)c1cccc(Cl)c1)CC2 (stereo not drawn),inactive,–
CN=c1scc(-c2cccs2)n1/N=C/c1cccs1,inactive,–
Cc1csc(CNC(=O)N(C)Cc2ccc3c(c2)OCCO3)n1,inactive,–
C=CCN(C)C(=O)[C@@H](C)C1CC[C@@]2(C)Cc3sc(NS(=O)(=O)c4ccc(Cl)cc4)nc3[C@@H](C)[C@@H]2[C@H]1O (stereo partly drawn),28.2 µM (active),–
Cc1nc2c(c(NC3CC3)n1)CCN(C(=O)CCc1cccnc1)CC2,inactive,–
CCNC(=O)NC(=O)C(C)OC(=O)c1ccc(C(=O)OC)cc1 (stereo not drawn),inactive,–
Cn1c(SCc2ccc(F)cc2)nnc1-c1ccncc1,inactive,–
COc1ccc(NC(=O)O[C@@H]2CO[C@H]3[C@@H]2OC[C@@H]3NC(=O)C2CCCCC2)cc1,inactive,–
Cc1ccc(-c2nc3ccc(C(=O)N4CCC(CC(=O)N5CCCCCC5)CC4)cc3o2)cc1,inactive,–
CCOC(=O)C1CCN(CCC(=O)Nc2cc(OC)cc(OC)c2)CC1,inactive,–
COc1cc(CNCC(O)c2ccccc2)ccc1Oc1nnnn1-c1ccccc1 (stereo not drawn),inactive,–
CCNCc1ccccc1C(F)(F)F,inactive,–
Cc1cccc(C)c1OCC(O)Cn1cnc2c(cnn2-c2ccc(F)cc2)c1=O (stereo not drawn),inactive,–
CCc1noc(-c2cn(C3CCN(C(=O)C4(c5ccccc5)CC4)C3)nn2)n1 (stereo not drawn),inactive,–
Cc1nc2cc(NC(=O)c3cccc(S(=O)(=O)Nc4ccc(SC(F)F)cc4)c3)ccc2o1,inactive,–
c1ccc2c(c1)CCN2C1CN(Cc2cccc3ccccc23)C1,100 µM (active),–

# Source: PubChem BioAssay AID1347165 (National Center for Advancing Translational Sciences (NCATS), 2019)
